# According to PubChem BioAssay (NCATS):
# Results filed as inconclusive are left out. A call without a number means that no potency is given here. Activity calls are given as the source filed them. Unless noted, calls come from the whole dose curve; as a rule, active = well fitted curve in the direction sought with a large enough effect; inconclusive = small, poorly fitted or top-dose-only effect, or another doubt; inactive = no such curve, though single readings can be large; an effect the other way counts as inactive or inconclusive.
# How the values were obtained:
# [1] = molecular target: Cytochrome P450 3A4 (Homo sapiens) (UniProt P08684); test: qHTS Assay for Activators of Cytochrome P450 3A4 (AID 885); note: nearly all actives have a fitted effect of over 65% in size
# Sequence of Cytochrome P450 3A4 (Homo sapiens) (P08684 whole entry, looked up): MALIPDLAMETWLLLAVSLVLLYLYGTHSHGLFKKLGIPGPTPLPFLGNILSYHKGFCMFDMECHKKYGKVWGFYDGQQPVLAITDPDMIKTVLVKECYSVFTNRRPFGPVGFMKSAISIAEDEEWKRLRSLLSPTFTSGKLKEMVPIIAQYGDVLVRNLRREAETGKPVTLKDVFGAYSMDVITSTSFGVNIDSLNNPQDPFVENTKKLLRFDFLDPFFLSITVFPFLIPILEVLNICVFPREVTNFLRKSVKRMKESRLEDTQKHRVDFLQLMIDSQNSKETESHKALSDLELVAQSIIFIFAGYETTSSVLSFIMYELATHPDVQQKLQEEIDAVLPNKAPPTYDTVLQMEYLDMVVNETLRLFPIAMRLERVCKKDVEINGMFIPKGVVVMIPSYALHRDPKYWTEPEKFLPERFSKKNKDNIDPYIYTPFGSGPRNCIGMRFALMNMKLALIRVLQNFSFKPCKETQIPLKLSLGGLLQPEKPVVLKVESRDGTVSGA
# In short: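 Using 20nM recombinant human CYP3A4 in potassium phosphate (200mM), substrate Luciferin-PPXE at 25uM, luminescent luciferin detection followed a 60-min RT NADPH reaction; data scaled to 57 uM ketoconazole.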
# [2] = Confirmation and Secondary Assay for Modulators of Hemoglobin Beta Chain Splicing at IVS2 654 locus (AID 910);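 note: per-well total GFP intensity by laser scanning cytometry after 2-day treatment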
# In short: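 HeLa cells stably carrying EGFP interrupted by mutant beta-globin IVS2-654 intron (CMV-driven) were treated with compound for 2 days at 37C; corrected splicing was scored as total peak GFP intensity per well (488 nm excitation, 500-520 nm emission).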
# [3] = Confirmation and Secondary Assay for Modulators of Hemoglobin Beta Chain Splicing at IVS2 705 locus (AID 930);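 note: HeLa cells stably expressing the EGFP-705 splicing reporter; GFP fluorescence per well restored by corrected splicing of the IVS2-705 intron in EGFP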
# In short: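 Assay measures total GFP intensity per well in HeLa EGFP-705 cells after 2 days with compound; mis-splicing normally truncates EGFP, so fluorescence indicates corrected splicing.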
# [4] = qHTS Assay for Lipid Storage Modulators (AID 1519; calls by dose curve); conditions: Drosophila S3 cells, BODIPY lipid droplet/cell ratio, laser cytometry, cells loaded with oleic acid
# In short: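 Cells seeded at 5,000 per well were treated with compounds over a concentration series and loaded with oleic acid (400 uM, as added). Lipid droplet fluorescence (488 nm excitation, 500-530 nm channel) was read by laser-scanning cytometry and normalized to 20 uM Triacsin C.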
# [5] = molecular target: Ubiquitin carboxyl-terminal hydrolase 1 (Homo sapiens) (UniProt O94782); test: Inhibitors of USP1/UAF1: Pilot qHTS (AID 504865);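 note: rhodamine fluorescence freed from ubiquitin-rhodamine substrate followed over time; top concentration of the series differs between compounds; nearly all actives have a fitted effect of over 35% in size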
# Sequence of Ubiquitin carboxyl-terminal hydrolase 1 (Homo sapiens) (O94782 whole entry, looked up): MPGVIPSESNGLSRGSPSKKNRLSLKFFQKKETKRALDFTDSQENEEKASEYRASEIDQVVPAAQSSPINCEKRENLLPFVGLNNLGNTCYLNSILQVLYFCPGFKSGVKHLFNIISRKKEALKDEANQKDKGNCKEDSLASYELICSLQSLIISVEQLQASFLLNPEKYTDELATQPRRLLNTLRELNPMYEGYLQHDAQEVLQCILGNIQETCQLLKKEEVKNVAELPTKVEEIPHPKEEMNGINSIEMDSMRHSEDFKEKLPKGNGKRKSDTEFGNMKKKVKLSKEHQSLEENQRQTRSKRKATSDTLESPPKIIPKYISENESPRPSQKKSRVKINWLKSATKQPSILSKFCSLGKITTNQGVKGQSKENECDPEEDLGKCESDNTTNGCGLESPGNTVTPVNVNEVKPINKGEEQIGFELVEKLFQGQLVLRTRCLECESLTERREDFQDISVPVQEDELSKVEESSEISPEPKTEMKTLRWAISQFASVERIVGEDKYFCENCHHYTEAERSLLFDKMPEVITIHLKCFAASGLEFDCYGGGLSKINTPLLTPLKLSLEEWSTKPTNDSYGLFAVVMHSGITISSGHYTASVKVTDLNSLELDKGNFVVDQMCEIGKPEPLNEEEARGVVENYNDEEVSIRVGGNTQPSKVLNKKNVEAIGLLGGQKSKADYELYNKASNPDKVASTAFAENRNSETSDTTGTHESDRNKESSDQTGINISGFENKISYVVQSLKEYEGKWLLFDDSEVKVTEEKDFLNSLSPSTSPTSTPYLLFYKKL
# In short: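 Kinetic fluorescence assay: 1nM USP1/UAF1, 15 min compound preincubation, then 150nM Ub-Rho; 480/540 nm.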
# [6] = P-glycoprotein substrates identified in KB-8-5-11 adenocarcinoma cell line, qHTS therapeutic library screen (AID 1346987); note: nearly all actives have a fitted effect of over 65% in size
# In short: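 Luminescence from CellTiter-Glo, read 5 min after addition, quantified survival of KB-8-5-11 (P-gp-overexpressing) cells exposed to compounds for 72 h. AC50 was derived from concentration-response curves.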
# [7] = Primary qHTS for inhibitors of nuclear receptor binding SET domain protein 2 (NSD2) in an isogenic RCH-ACV NSD2 p.E1099K mutant (9B) (AID 1645876); note: potency is the fitted concentration of half-maximal effect; nearly all actives have a fitted effect of over 70% in size
# [8] = Primary qHTS for inhibitors of nuclear receptor binding SET domain protein 2 (NSD2) in an RCH-ACV wild type WT cells (2C) (AID 1645877); note: potency is the fitted concentration of half-maximal effect; nearly all actives have a fitted effect of over 70% in size
# [9] = molecular target: Glutathione peroxidase 1 (Homo sapiens) (UniProt P07203); test: Primary qHTS Assay for Inhibitors of Recombinant Selenoprotein Glutathione Peroxidase 1 (GPX1) (AID 1845191); note: nearly all actives have a fitted effect of over 65% in size
# Sequence of Glutathione peroxidase 1 (Homo sapiens) (P07203 whole entry, looked up): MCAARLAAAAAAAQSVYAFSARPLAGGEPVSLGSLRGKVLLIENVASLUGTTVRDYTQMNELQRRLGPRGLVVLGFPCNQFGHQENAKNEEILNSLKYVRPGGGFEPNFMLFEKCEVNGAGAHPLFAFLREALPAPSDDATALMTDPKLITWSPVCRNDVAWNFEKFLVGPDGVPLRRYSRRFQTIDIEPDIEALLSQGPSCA
# In short: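 GPX1 10 nM, GR 100 nM, GSH 1 mM, NADPH 0.5 mM, CHP 0.5 mM (final). 30-min cpd preincubation, RT. Ex340/Em450 read t=0, t=15 min.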
# [10] = molecular target: Calcium and integrin-binding protein 1 (Homo sapiens) (UniProt Q99828); test: Primary qHTS for Identification of Calcium Integrin Binding Protein 1 (CIB1) Competitor (AID 1508620);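 note: GST tagged CIB1 binding a fluorescein labelled alphaIIb integrin peptide tracer; top concentration of the series differs between compounds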
# Sequence of Calcium and integrin-binding protein 1 (Homo sapiens) (Q99828 whole entry, looked up): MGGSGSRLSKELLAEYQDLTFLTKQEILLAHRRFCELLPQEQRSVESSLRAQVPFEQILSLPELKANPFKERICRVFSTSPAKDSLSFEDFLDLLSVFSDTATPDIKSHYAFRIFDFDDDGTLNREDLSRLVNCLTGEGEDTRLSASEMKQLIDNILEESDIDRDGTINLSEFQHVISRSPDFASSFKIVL
# In short: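 Fluorescence polarization competition: CIB1-GST (1 uM final) preincubated with compound 15 min at room temperature, then FITC-labeled alphaIIb peptide (100 nM final) added for another 15 min. Polarization read at Ex 480/Em 540.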
smiles,measurement,setting,value
COc1cc(O)c2c(=O)c(O)c(-c3ccc(O)c(O)c3)oc2c1,Potency,[1],inactive
same,outcome,[2],inactive
same,outcome,[3],inactive
same,"activity change, negative = inhibition",[4]; at 57.5 µM (top of the series),4.09% (inactive)
same,max response,[4]; measured here: cell count channel max response,-9.74%
same,max response,[4]; measured here: lipid channel max response,-5.25%
same,Potency,[5],inactive
same,Potency,[6],inactive
same,Potency,[7],10.3 µM (active)
same,Potency,[8],14.6 µM (active)
same,Potency,[9],inactive
Cc1ccc(NS(=O)(=O)c2cc3c(cc2N[C@@H](C)CO)NC(=O)CC3)cc1C,Potency,[6],inactive
same,outcome,[10],inactive
COc1cc(Br)c(C[N+]2(CCOCCC3CCC4CC3C4(C)C)CCOCC2)cc1OC (centres undefined),Potency,[6],inactive
